AMA1-RON2 inh: disrupts binding of P. falciparum AMA1 to RON2. AlphaScreen AMA1-biotinylated RON2 peptide binding. Potency, µM (doses to about 58.2 µM), actives largely listed as inhibitors. 0.2% of 360,000 active; note: nearly all actives have a fitted effect of over 45% in size
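AMA1 (3D7) with his tag at 25 nM final met compounds first, then biotinylated RON2 peptide at 25 nM; detection used donor plus acceptor beads, 10 µg/mL apiece, read by AlphaScreen after 30 min at room temperature.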
VACV mCherry inh: vaccinia inhibition (mCherry reporter). Vaccinia virus mCherry reporter infection, fluorescence. Potency, µM (highest dose often 36.5 µM), most hits filed as inhibitors. 0.63% of 310,000 active; calls by dose curve; tested in A549 cells; note: nearly all actives have a fitted effect of over 35% in size
Pf growth 96h: P. falciparum growth inhibition at 96 hour, primary screen for plastid delayed-death inhibitors; Potency, µM (highest dose often 28.7 µM), most hits filed as inhibitors; P. falciparum luciferase reporter growth, 96 h; 6.9% of 320,000 active; AID 504834
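Compounds incubated with erythrocytes infected by luciferase-expressing P. falciparum (2% hematocrit, 0.05% parasitemia final) for 96 hours, 37 C in 5% CO2. Growth inhibition scored as decreased luciferase luminescence.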
Pf growth 48h: P. falciparum growth inhibition at 48 hours (one generation); P. falciparum luciferase growth in erythrocytes, 48 h; Potency, µM (doses to about 28.7 µM), most hits filed as inhibitors; 5.9% of 310,000 active; AID 504832
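In quantitative HTS format, infected erythrocytes bearing luciferase-reporter parasites were treated for a single generation at 37 C. Luminescence after adding detection reagent served as the growth measure.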
Vaccinia Venus: vaccinia inhibition (Venus reporter); Vaccinia virus Venus reporter expression, fluorescence; Potency, µM (series often up to 36.5 µM), hits mostly inhibitors; 0.46% of 330,000 active; calls by dose curve; tested in A549 cells; note: nearly all actives have a fitted effect of over 30% in size
Hits are given with their value; - = inactive; ? = inconclusive; . = no result given; [ ] = remark or other dose. Sampled rows, rich in hits. Any-hit rate of the full collection: about 8.7%. Unless noted, calls come from the whole dose curve; as a rule, active = well fitted curve in the direction sought with a large enough effect; inconclusive = small, poorly fitted or top-dose-only effect, or another doubt; inactive = no such curve, though single readings can be large; an effect the other way counts as inactive or inconclusive.

SMILES	AMA1-RON2 inh	VACV mCherry inh	Pf growth 96h	Pf growth 48h	Vaccinia Venus
COc1cc(OC)c(OC)cc1CNCCCSc1nnnn1C	.	-	.	.	-
COc1ccc(NC(=O)CN(C)CC(=O)c2[nH]c(C)c(C(C)=O)c2C)cc1	-	.	-	?	.
COc1cccc(NC(=O)CN(C)C(=O)CCSc2ccc(C)cc2)c1	-	.	-	10µM	.
O=C1/C(=C/c2ccco2)Oc2c1ccc(O)c2CN1CCCCC1	?	-	?	?	-
Cc1cccc(C(=O)NCC(c2ccc3c(c2)OCO3)N2CCN(c3ccccc3F)CC2)c1 (stereo not drawn)	.	-	.	.	-
O=C(Nc1ccc(Cl)c(S(=O)(=O)N2CCOCC2)c1)c1ccc(Cl)nc1	-	-	7.38µM	?	-
Cc1cc(NC(=O)CSc2nnc(-c3cccc(Cl)c3)o2)no1	-	?	2.9µM	?	?
Cc1cc(C)c2nc(NNC(=O)c3cc(-c4cccs4)nc4ccccc34)sc2c1	-	?	3.3µM	1.9µM	?
O=C(c1ccc2c(c1)OCO2)N1CCC2(CC1)Oc1ccc(F)cc1C(=O)C21CC(c2cccnc2)=NO1 (stereo not drawn)	-	-	?	?	-
COc1ccc(CNC(=O)C2=C(C)C(=O)OC23CCCCC3)cc1	.	-	.	.	-
CC1CCN(S(=O)(=O)c2cc(C(=O)NCc3ccccc3)n(C)c2)CC1	.	-	.	.	-
COc1ccc2c(c1)OC[C@H]1[C@H]2N2C(=O)CN(Cc3ccc(C)cc3)C(=O)[C@@]2(C)[C@H]1c1ccccc1	-	-	?	?	-
COC(=O)c1cc2sccc2n1Cc1ccc(F)cc1Cl	.	-	.	.	-
COc1ccc(Nc2nc(N)nc(CSC(=S)N3CCN(C)CC3)n2)cc1	-	-	?	-	-
CCC1CN(CCNC(=O)c2ccnc(Cl)c2)Cc2cc(OC)ccc2O1 (stereo not drawn)	.	-	.	.	-
Cc1nn(CC(=O)N2CCCC2)c(=O)c2nn(-c3ccccc3)c(C)c12	-	.	?	-	.
CCOC(=O)C1CCN(c2cc3c(cc2NC(=O)c2ccc(F)cc2)n(C)c(=O)n3C)CC1	-	-	-	11.7µM	-
CC1=C(C(=O)OCc2ccccc2)C(c2cccc([N+](=O)[O-])c2)NC(=O)N1CCCCCC(=O)O (stereo not drawn)	-	-	10µM	?	-
CCN(c1ccccc1)S(=O)(=O)c1ccc(OC)c(NC(=O)C2=NN(c3ccccc3)C(=O)CC2)c1	-	-	?	12µM	-
OC[C@H]1O[C@@H](n2cnc3c(NC4CCCC4)nc(Cl)nc32)[C@H](O)[C@@H]1O	-	-	-	-	-
O=C(C[n+]1cccc(Cl)c1)c1ccc(O)c(O)c1	.	-	.	.	-
COc1ccc(-c2c(C(C)=O)c(C)n(C)c2C)cc1	-	-	12µM	-	-
Nc1nc(CCl)nc(Nc2cccc3ccccc23)n1	-	.	13.1µM	?	.
CCN(CC)CC#Cc1ccc(C)cc1	-	-	-	-	-
COc1cc(C#N)ccc1OCC(=O)Nc1cccc(S(=O)(=O)N2CCCC2)c1	-	.	8.3µM	9.3µM	.
SMILES	AMA1-RON2 inh	VACV mCherry inh	Pf growth 96h	Pf growth 48h	Vaccinia Venus
Oc1ccc(Cl)cc1-c1cc(C(F)(F)C(F)F)nc(-c2ccccc2)n1	-	.	.	1.3µM	.
COC(=O)C1=C(C)NC(=O)/C1=C\c1cc(C)n(-c2ccccc2F)c1C	-	-	-	?	-
O=C(C1CCCCC1)N1CCC(c2nc3c(nnn3Cc3ccccc3Cl)c(=O)[nH]2)CC1	-	-[7.34 µM]	.	.	-[7.34 µM]
CC(C)OC(=O)/C(=C\C=C\c1ccccc1)NC(=O)c1ccccc1	-	-	-	12µM	-
O=C1CN(C(=O)COc2ccc([N+](=O)[O-])cc2Cl)c2ccccc2N1	-	.	10µM	2.9µM	.
O=c1[nH]c2ccc(N/C(=N/S(=O)(=O)c3ccccc3)c3ccccc3)cc2[nH]1	-	-	4.1µM	-	-
CCc1cc(=O)oc2c(C)c(OCC(=O)NC3CC(C)(C)NC(C)(C)C3)ccc12	-	.	10µM	?	.
Cc1cccn2c(=O)c3cc(C(=O)NCc4ccccc4)c(=N)n(CCOCCO)c3nc12	.	-	.	.	-
CC(C)(C)CN1CCN(Cc2cc3ccccc3[nH]2)CC1CCO (stereo not drawn)	-	.	5.22µM	-	.
Cc1cc(Nc2cccc(C(F)(F)F)c2)nc2ccc(NC(=O)c3cncc(Br)c3)cc12	.	-[7.34 µM]	.	.	-[7.34 µM]
CC(NC(=S)NC(=O)c1ccccc1)c1ccccc1 (stereo not drawn)	-	.	.	.	.
CC(C)CC(=O)Nc1ccccc1OCc1cc(=O)n2ccccc2n1	.	-	.	.	-
COc1cc([N+](=O)[O-])ccc1NC(=O)CCCOc1cccc(C)c1C	-	.	2.9µM	-	.
CN(C)c1cccc2c1c(NC(=O)Nc1ccccc1)nn2C	-	.	9.3µM	?	.
O=C(O)C1C2C=CC(O2)C1C(=O)Nc1cccc(C(F)(F)F)c1 (stereo not drawn)	-	.	10µM	-	.
Cc1ccc(S(=O)(=O)Nc2ccc(C(=O)N3CCN(c4ccccc4O)CC3)cc2)cc1[N+](=O)[O-]	-	-	-	14.7µM	-
c1ccc(-c2oc3ncnc(NCCN4CCOCC4)c3c2-c2ccccc2)cc1	-	-	-	?	-
CNc1nc(NCc2ccc(N(C)C)cc2)c2sccc2n1	20µM	-	.	.	-
COc1ccc(C(=O)NC(c2ccccc2Cl)c2cc(Cl)c3cccnc3c2O)cc1 (stereo not drawn)	.	-[7.34 µM]	.	.	-[7.34 µM]
C/C(=N/NC(=S)Nc1cccc(C)c1)c1cccc([N+](=O)[O-])c1	-	.	-	12µM	.
Cc1ccc2nc(N3C(=O)C(O)=C(C(=O)c4ccc(C)o4)C3c3ccco3)sc2c1 (stereo not drawn)	-	.	6.7µM	-	.
COc1ccc(C)cc1NS(=O)(=O)c1ccc2c(c1)[C@H]1C=CC[C@H]1[C@@H](c1cccc(Cl)c1)N2	.	-	.	.	-
O=C(NCCO)c1cn(C2CCN(Cc3c(F)cccc3Cl)CC2)nn1	.	-	.	.	-
O=C(/C=C/c1ccccc1)NC1CCSC1=O (stereo not drawn)	-	-	10µM	-	-
Cc1ccn2c(-c3csc(NCc4ccco4)n3)c(C)nc2c1	-	.	-	12µM	.
COCCC1CCCCN1Cc1nc(N2CCCC2)c2cc(OC)c(OC)cc2n1 (stereo not drawn)	.	-	.	.	-
Cc1cccc(OCC(=O)Nc2cc(C)c(C)cc2O)c1	-	-	-	3.7µM	-
O=C1C(Cc2ccccc2)C(c2ccccc2)N1c1ccccc1 (stereo not drawn)	-	.	10µM	?	-

Assay outcomes as filed in PubChem BioAssay.
